Screens from PubChem BioAssay.
RTF Ca sens inh: cardiac RTF calcium sensitivity inhibitors, primary screen, biochemical, IANBD-TnC fluorescence, EC70 calcium; Troponin I, cardiac muscle (Homo sapiens) + Troponin T, cardiac muscle (Homo sapiens) + …; IANBD-labeled cardiac RTF, Ca2+ fluorescence; inhibition, % at 7.15 µM; 340,000 compounds, 0.12% hits; AID 493244, 2011;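 active = inhibition above the mean inhibition of all tested compounds plus 3 SD, cut at about 17% in these data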;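 note: assay run at fixed EC70 calcium of 1.6 mM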
Keap1-Nrf2 PPI: Keap1-Nrf2 protein-protein interaction inhibitors, primary screen, biochemical, fluorescence polarization, single point; inhibition, % at 9.4 µM; 340,000 compounds, 0.15% hits; Keap1 Kelch-Nrf2 peptide fluorescence polarization, 1536-well; Kelch-like ECH-associated protein 1 (Homo sapiens), Q14145; AID 504523, 2011; in the data active = inhibition above about 12%;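 note: human Keap1 Kelch domain with fluorescein labeled Nrf2 9mer peptide probe; 0% = neutral control wells and 100% = peptide positive control; higher means more block of Keap1 binding to Nrf2 peptide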
EBV gp42 inh: Epstein-Barr virus gp42 inhibitors, primary screen, biochemical, uHTS, fluorescence polarization | 220,000 compounds, 0.42% hits | Fluorescence polarization binding assay, mP read-out | AID 1085, 2008 | Glycoprotein 42 (Epstein-Barr virus (strain AG876)), Q1HVG2 | inhibition, % (tested at 21.74 µM); in the data active = inhibition above about 50%
C-LANA FP: inhibitors of KSHV C-LANA binding to DNA, primary screen, biochemical, fluorescence polarization, FAM-LBS DNA, MBP-C-LANA, single point | Kaposi's sarcoma herpesvirus LANA C-terminal domain (residues 932-1162) DNA binding | inhibition, % at 9 µM | 340,000 compounds, 0.078% hits;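 active = highest replicate inhibition at or above 60% at 9 µM, even if other replicates fall short; inactive = all replicates below 60% inhibition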;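 note: 0% = neutral control wells and 100% = 4 µM acridine orange control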
cardiac RTF act: cardiac RTF calcium sensitivity activators, primary screen, biochemical, IANBD-TnC fluorescence, EC20 calcium | activation, % at 7.2 µM | 340,000 compounds, 0.24% hits | IANBD-labeled TnC RTF fluorescence at EC20 calcium; 0% EC20 calcium, 100% full calcium | AID 493008, 2010;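 active = activation above the mean over all tested compounds plus 3 SD, cut at about 30% in these data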;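 note: rise in fluorescence read as greater calcium sensitivity of cardiac thin filaments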
E coli Lon inh: inhibitors of E. coli Lon protease, primary screen, biochemical, fluorescence polarization; P0A9M0; purified E. coli Lon protease; inhibition, % at 7.94 µM; 360,000 compounds, 0.42% hits; AID 602123, 2011; in the data active = inhibition above about 13%, passing the limit was not always enough;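 note: 0% = enzyme with probe and DMSO and 100% = no enzyme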
The depositor's hits bear a star; i = inactive; . = no result shown; + = active, no number. In the library only some 0.98% were active in any assay of this set; here they are far more common.

SMILES | RTF Ca sens inh | Keap1-Nrf2 PPI | EBV gp42 inh | C-LANA FP | cardiac RTF act | E coli Lon inh
Cc1ccc2c(cnn2C(=O)CCC(=O)NCc2cccc(Cl)c2)c1 | 4 | -8 | . | 1 | 6 | 0
COc1ccc2nc(N3CCCCC3)c(C#N)cc2c1 | -11 | 2 | 58* | 8 | 6 | -2
CCOC(=O)c1ccc2nc(C)c(CCC(C)=O)c(Cl)c2c1 | 3 | -6 | -11 | 0 | -8 | 20*
CN(CC(=O)Nc1c(Cl)cccc1Cl)C(=O)CNC(=O)c1ccc2ccccc2c1 | -11 | -2 | . | -3 | -2 | -4
COc1cc(C2CC(C(F)(F)F)n3ncc(C(=O)O)c3N2)cc(OC)c1OC (configuration not stated) | -8 | -2 | 173* | 0 | 3 | 5
COc1ccccc1CSc1nc2c(c(=O)n(C)c(=O)n2C)n1C | 2 | 5 | . | -2 | 1 | 6
O=C(CSc1ccsc1[N+](=O)[O-])Nc1cccc(F)c1 | -41 | -1 | 62* | 10 | 0 | -5
O=S(=O)(O)c1cc(O)c2cc(Nc3ccccc3)ccc2c1 | 16 | 0 | . | 93* | -13 | 17
CCN1CCN(Cc2c(O)ccc3c2O/C(=C\C=C\c2ccccc2OC)C3=O)CC1 | -150 | -139 | -105 | 1 | 166* | -40
CCC(=O)C1CCCN(C(=O)CCc2nnc(C3(c4ccc(Cl)cc4)CCC3)o2)C1 (configuration not stated) | 5 | 3 | . | 0 | -3 | -6
CN(C)c1ccc2c(c1)OC(N)=C(C#N)C2c1cccc(F)c1 (configuration not stated) | -121 | -28 | -40 | 0 | 73* | -232
COc1ccc(C)cc1Nc1n[n+](-c2ccccc2)c(-c2cc([N+](=O)[O-])cc(OC)c2O)s1 | -80 | -9 | . | -2 | 46* | -37
Cc1ccc(NC(=O)c2cc(S(=O)(=O)N3CCCCC3)ccc2N2CCOCC2)cc1S(=O)(=O)N(C)C | -110 | -2 | . | -1 | 83* | 6
Cc1ccc(-c2nnn(CCC(=O)N3CCCCC3C)n2)cc1 (configuration not stated) | 4 | -4 | -14 | -2 | -4 | -14
COc1ccc(Cl)cc1NC(=O)C/C(C)=N/NC(=O)C(=O)NCc1ccccc1 | -6 | -4 | . | -1 | 5 | 1
CCCCCNCc1ccc(Cl)cc1 | -4 | 1 | -1 | 0 | -1 | -8
O=c1c2ccccc2nc2n1CC/C2=C\c1ccccc1[N+](=O)[O-] | . | . | 66* | . | . | .
CC(C)C(NS(=O)(=O)c1ccccc1)C(=O)N1CCN(C(=O)c2ccco2)CC1 (configuration not stated) | 2 | -5 | . | -2 | 2 | 4
CN(CC(=O)Nc1ccccc1Br)C(=O)c1sccc1-c1ccccc1 | 6 | 1 | . | 1 | -3 | -15
Oc1ccc(/C=N/N=C/c2ccc(O)c(O)c2)cc1O | -1 | -7 | . | 77* | 3 | 3
Nc1ccc(C(=O)O)cc1[N+](=O)[O-] | -4 | -4 | 8 | 2 | 3 | -7
CC(=O)c1cc(NC(=O)c2ccc(C)cc2)c(=O)oc1/C=C/N(C)C | -26 | -5 | -200 | -1 | 36* | -84
CCCCOc1ccc(-c2cc(C(F)(F)F)c(C#N)c(SCC(=O)O)n2)cc1 | 1 | -13 | 60* | 2 | 2 | 11
CN1CCc2c(sc(/N=C/c3cccs3)c2C(N)=O)C1 | -16 | -15 | -13 | 6 | 31* | -71
COc1ccccc1CNC(=O)COC(=O)C1CCN(S(=O)(=O)c2c(Cl)cccc2Cl)CC1 | 0 | -8 | . | 1 | -3 | 1
SMILES | RTF Ca sens inh | Keap1-Nrf2 PPI | EBV gp42 inh | C-LANA FP | cardiac RTF act | E coli Lon inh
O=C(NCc1cc2ccccc2[nH]1)C1CCC(=O)N(CC2CCCCC2)C1 (configuration not stated) | . | . | . | . | . | -20
COc1ccc(OC)c(/C=c2\sc3nc(-c4cccs4)nn3c2=O)c1 | -2 | 11 | 135* | 24 | 50* | 11
CN1CCS/C1=C/C=C1\SC(=S)N(CC(=O)O)C1=O | -431 | -421 | -310 | -101 | 249* | i
c1ccc(Nc2ccc3c4c(cccc24)CC3)cc1 | -94 | -2 | -10 | -1 | 52* | -203
COc1ccc(N2C(=O)C3C(C2=O)C(C(=O)c2ccc(Cl)cc2)N2CCCC32)cc1 (configuration not stated) | -19 | -6 | -8 | 2 | 19 | -12
CCn1c(=O)cc(OCC(=O)Nc2cccc(C)n2)c2ccccc21 | -15 | 7 | -5 | 0 | 10 | -8
CCCC[C@@H]1CC2=C(C(=O)OC(C)(C)O2)[C@@H](c2ccc(F)cc2)O1 | . | . | . | . | . | -4
CC(C)Nc1nc(Cl)nc(N(C#N)CN2C(=O)c3ccccc3S2(=O)=O)n1 | -10 | -13 | 52* | -2 | -1 | -1
Cc1ccc(OCC(=O)O)c(-n2nc3ccccc3n2)c1 | 4 | -1 | -3 | 0 | -1 | -4
COc1ccc(CNC(=O)CN2C(=O)COc3ccc(S(=O)(=O)N4CCCCC4)cc32)cc1 | 1 | 0 | . | -1 | -2 | -5
O=C(O)c1cc(S(=O)(=O)O)ccc1O | -11 | 0 | -4 | 6 | -4 | 4
Nc1ccc2c(c1Cl)C(=O)c1ccc(N)c(Cl)c1C2=O | 7 | 2 | 76* | -1 | -17 | 0
O=C(NCc1ccccc1)c1cccc(COc2ccc3c(c2)CCC3)c1 | -9 | -1 | -5 | 0 | 1 | 3
O=C(OC1CCCCC1)c1ccc2c(c1)C1C=CCC1C(C(=O)O)N2 (configuration not stated) | . | . | 88* | . | . | .
Cc1cccc(-c2cccc(NC(=O)C3CCCN(C(=O)c4cccnc4)C3)c2)c1 (configuration not stated) | 4 | 3 | . | 2 | -7 | -4
Cc1ccc(C2C(C#N)=C(N)SC(N)=C2C#N)cc1 | -68 | -66 | -67 | -5 | 41* | -404
CCN(CC)c1ccc2cc(C=O)c(=O)oc2c1 | -425 | -176 | -155 | -5 | 425* | -403
Cc1cc(C)c(C(=O)COC(=O)c2c(C)noc2C)cc1C | -4 | 0 | . | 0 | -1 | -1
O=C(COc1ccccc1)NCc1ccccc1 | -5 | 5 | -22 | 0 | 4 | -2
CCCCn1c(N)c(N(CCOC)C(=O)c2oc3c(Cl)cccc3c2C)c(=O)[nH]c1=O | . | . | . | . | . | 3
O=C(NNC(=O)c1sccc1-n1cccc1)c1ccccc1 | 6 | -4 | -17 | 3 | -6 | 4
CCOC(=O)c1c(N2CCN(c3ccccc3)CC2)cc(C)nc1C | 0 | 2 | . | 3 | 4 | -2
